Rows were chosen to be rich in hits. Some 8% of all compounds tested hit in one or more screens of this group.
MCF10A rerep – inducers of DNA re-replication in MCF 10A breast cells; MCF 10A DNA re-replication, Hoechst nuclear intensity, 48 h; Potency, µM (doses to about 46.1 µM), inactives show top-dose activity, positive = re-replication, actives largely listed as activators; 350,000 tested, 2.9% active; AID 624296; note: % of control where 0% means no effect; nearly all actives have a fitted effect of over 50% in size
KB-3-1 tox – kills parental KB-3-1 adenocarcinoma cells. KB-3-1 viability, CellTiter-Glo ATP luminescence, 72 h. Potency, µM (series often up to 46.1 µM), hits mostly cytotoxic. 400,000 tested, 1.4% active. AID 1347075; note: % is set by controls: 0 for no effect and ±100 for the full control effect; nearly all actives have a fitted effect of over 60% in size
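Cells are dispensed, compounds pinned in, plates held at 37 °C for 72 h, then CellTiter-Glo is added and luminescence read after 10 minutes. Cell line: parental KB-3-1 in phenol-red-free DMEM, 10% FBS.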
KB-V1 MDR tox – kills drug-selected multidrug resistant KB-V1 cells. KB-V1 MDR cells viability, CellTiter-Glo, 72 h. Potency, µM (doses to about 46.1 µM), actives largely listed as cytotoxic. 400,000 tested, 3.4% active; note: % is set by controls: 0 for no effect and ±100 for the full control effect; nearly all actives have a fitted effect of over 60% in size
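KB-V1 MDR subline cells in DMEM (phenol-red free, 10% FBS) exposed to compounds in qHTS concentration series for 72 h at 37 degrees C. Viability read by CellTiter-Glo luminescence; concentration-effect curves fitted after normalization and correction.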
HT1080-NT tox – kills 2HG-producing HT-1080-NT fibrosarcoma cells. HT-1080-NT fibrosarcoma viability, CellTiter-Glo ATP luminescence, 48 h. Potency, µM (top dose mostly 46.1 µM), inactives show at the top dose activity, negative = less viability, actives largely listed as cytotoxic. 360,000 tested, 1.6% active. AID 686970;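 note: NT is the 2HG producing partner of a matched IDH1 knockdown line; 0% = DMSO-treated cells and -100% = media-only wells without cells; nearly all actives have a fitted effect of over 55% in size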
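Fibrosarcoma NT cells, 750 per well in 5% FBS RPMI, were exposed to compound for 48 hours. Viability: CellTiter-Glo luminescence.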
HT1080 IDH1KD tx – toxicity to HT-1080 IDH1 knockdown cells (counter line) | Potency, µM (top dose mostly 46.1 µM), for the others: top-dose activity, negative = toxicity, hits mostly cytotoxic | 360,000 tested, 2% active | AID 686971 | HT-1080 IDH1 knockdown viability, ATP luminescence, 48 h;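 note: 0% = DMSO wells and -100% = cell-free medium wells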
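IDH1KD HT-1080 cells, 750/well, RPMI + 5% FBS; compound pinned after 2 h settling; 48 h, 37 °C; CellTiter-Glo luminescence; % activity normalised to DMSO and no-cell wells; curves fitted, classed by r2 and efficacy.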
SW480 rerep – inducers of DNA re-replication in SW480 colon cancer cells. SW480 DNA re-replication, Hoechst DNA content imaging, 48 h. Potency, µM (top dose mostly 46.1 µM), for inactives: at the highest dose re-replication activation, usual class: activators. 340,000 tested, 1.8% active; note: % of control where 0% means no effect; nearly all actives have a fitted effect of over 55% in size
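DNA re-replication was detected as more nuclei of elevated Hoechst intensity after 48 hr exposure to compound (23 nL pinned per well of 250 cells).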
* = called active by the depositor; i = inactive; ? = inconclusive; / = not tested or not shown. Calls come from the whole dose curve; as a rule, active = well fitted curve in the direction sought with a large enough effect; inconclusive = small, poorly fitted or top-dose-only effect, or another doubt; inactive = no such curve, though single readings can be large; an effect the other way counts as inactive or inconclusive. Potency is the fitted concentration of half-maximal effect.

SMILES	MCF10A rerep	KB-3-1 tox	KB-V1 MDR tox	HT1080-NT tox	HT1080 IDH1KD tx	SW480 rerep
Cc1cc(C)c(S(=O)(=O)N2CCCCC2CCNC(=O)C(=O)NCCN2CCOCC2)c(C)c1 (configuration not stated)	0.6%	i	3.26µM*	4.4%	6.4%	-6.1%
Cc1nn2c(COc3ccc(NC(=O)C(C)C)cc3)nnc2c2ccccc12	2.2%	i	i	-14.5%	-13.9%	-9.1%
O=C(c1cccs1)N1CCCc2ccccc21	22.9%	i	?	2.3%	-13.2%	-3.4%
S=C(NCCc1ccccn1)Nc1ccc(Cl)c(Cl)c1	?	i	23.1µM*	16.4%	9.8%	-0.8%
CC(C)C(OC(=O)CN1C(=O)COc2ccccc21)C(=O)NC1CCCCC1 (configuration not stated)	11.0%	i	?	23.4%	6.9%	-0.7%
O=C(Nc1ccc(Oc2ccccc2)cc1)C1CCN(S(=O)(=O)c2ccccc2)CC1	/	?	6.51µM*	/	/	/
O=C(Nc1ccc(Cl)cn1)c1cccc(F)c1	13µM*	6.51µM*	3.66µM*	?	8.2µM*	10.3µM*
CC(=O)c1ccc(NC(=O)Cn2cc3c(n2)CCCC3)cc1	/	i	i	/	/	/
CC(C)Oc1ccc(C(=O)Nc2ccc3c(c2)CCCN3C(=O)c2cccs2)cc1	/	6.51µM*	?	/	/	/
CCCc1cc2c(=O)c(-c3nc4ccccc4s3)c(COCC(=O)O)oc2cc1O	23.1µM*	i	i	3.3%	2.5%	?
Nc1c(S(=O)(=O)c2ccccc2)c2nc3ccccc3nc2n1CCN1CCOCC1	-43.0%	i	i	-5.1%	6.9%	?
CC(C)c1cc(C(=O)N2CCCC(CCC(=O)NCc3ccccc3F)C2)n(C)n1 (configuration not stated)	-1.7%	?	9.2µM*	-7.9%	-11.7%	-2.7%
Cc1ccc(NC(=O)c2cc3c(-c4ccccc4)nn(-c4ccccc4)c3s2)cc1	/	i	?	/	/	/
COc1ccccc1CCNC(=O)C(C)n1nc(C)c2c(C)n(-c3ccccc3)nc2c1=O (configuration not stated)	10.7%	i	i	-5.1%	-10.4%	13.1%
Cc1ccc(C(C)NC(=O)/C(C#N)=C\c2c(C)[nH]c3ccccc23)cc1 (configuration not stated)	?	i	11.6µM*	?	?	?
Cc1cc(N2CCN(C)CC2)nc2ccc(NC(=S)N3CCN(c4ccc(F)cc4)CC3)cc12	?	i	i	?	?	?
COC(=O)c1ccc(COc2cccc3c2CCN(Cc2ccccc2)C3=O)o1	?	i	?	-10.1%	-15.4%	0.2%
CCOC(=O)CNC(=O)CN1CCCN(S(=O)(=O)c2ccc(Br)s2)CC1	19.3%	i	i	-7.6%	-7.2%	9.2%
O=C(Nc1ccc(Oc2ccccc2)nc1)C1CCCCN1Cc1ccco1 (configuration not stated)	1.84µM*	i	?	?	?	2.91µM*
COc1ccccc1CNC(=O)CSc1cc(C)[nH]c(=O)n1	/	i	i	/	/	/
COc1ccc(OC)c(/C=N/NC(=O)c2ccc(=O)[nH]n2)c1	-0.7%	i	?	-2.4%	-0.7%	-12.7%
C=CCSc1nnc(NC(=O)CSc2nc(CCC)cc(=O)[nH]2)s1	-2.9%	?	20.6µM*	-27.6%	-19.0%	0.2%
COc1ccc(-c2cc(C(F)(F)F)nc(SCC(=O)Nc3ccc(O)cc3)n2)cc1OC	/	i	i	/	/	/
COc1ccc(-c2cc(C(=O)OCC(=O)N3CCCC3)c3ccccc3n2)cc1	-2.4%	i	?	?	?	-0.1%
O=C(NCc1ccccc1Cl)c1ccccc1CCc1ccccc1	2.8%	i	i	-8.6%	-9.8%	-3.6%
SMILES	MCF10A rerep	KB-3-1 tox	KB-V1 MDR tox	HT1080-NT tox	HT1080 IDH1KD tx	SW480 rerep
CC(NC(=O)c1ccc(Cl)cc1)c1nnc(SCC(=O)NC2=NCCS2)n1C (configuration not stated)	-9.5%	i	i	-2.9%	15.5%	15.0%
Cc1ccsc1C(=O)C1CCCN(Cc2cccn2-c2ccc(Cl)cn2)C1 (configuration not stated)	?	i	?	?	?	18.4µM*
CCNC(=O)c1ccc(CSc2nc3ccccc3s2)cc1	9.7%	i	i	-9.0%	-26.8%	-0.7%
O=[N+]([O-])c1cc(S(=O)(=O)N2CCCCCC2)ccc1Cl	16.4µM*	i	i	23.1µM*	?	21.6%
COc1ccc2[nH]c(=O)c(CN(C3CCCCC3)C(c3nnnn3Cc3ccco3)C(C)C)cc2c1 (configuration not stated)	?	?	11.6µM*	-15.8%	-23.7%	12.7%
COc1ccc(NS(=O)(=O)c2ccc(Br)s2)cc1OC	6.0%	i	20.6µM*	-21.9%	-29.8%	2.4%
Cc1ccc(OCC(=O)N(C)CC(=O)Nc2ccccc2Cl)c([N+](=O)[O-])n1	-2.2%	i	18.4µM*	-2.2%	-22.9%	-1.5%
Cc1c(NC(=O)c2nn3c(c2Br)NC(c2ccccc2)CC3C(F)(F)F)c(=O)n(-c2ccccc2)n1C (configuration not stated)	-68.5%	i	16.4µM*	11.1%	22.2%	-166.4%
COc1ccc(NC(=O)Cc2nnc(SCC(=O)Nc3ccc(F)cc3)n2C)cc1	-47.9%	i	i	-13.6%	-7.7%	?
Cc1nc2c(N=Nc3ccccc3F)c(N)nn2c(N)c1C#N	-2.1%	i	i	23.5%	?	-6.7%
CCN(CC)Cc1c(O)ccc2cc(-c3nc4ccccc4n3C)c(=O)oc12	?	i	i	6.0%	12.4%	?
CC(=O)N1CCc2cc(S(=O)(=O)NC(Cc3ccccc3)C(=O)Nc3ccc(C)cc3C)ccc21 (configuration not stated)	/	i	i	/	/	/
Cc1ccc(CNC(=O)Cc2ccc(-c3ccccc3)cc2)cc1	?	i	i	3.98µM*	2.82µM*	1.16µM*
COc1ccc(/C=C/C(=O)N2CCN(c3ccccc3)CC2)cc1S(=O)(=O)N1CCOCC1	-5.7%	i	7.31µM*	-19.6%	-17.4%	-5.5%
COc1cccc(-n2cc(C(=O)NCCCOC(C)C)c3ccccc3c2=O)c1	-2.4%	i	i	2.3%	-0.3%	-1.3%
Cc1onc(C(=O)N2CCN(C(c3ccccc3)c3ccccc3)CC2)c1[N+](=O)[O-]	3.6%	i	i	6.1%	-8.7%	4.11µM*
CCc1cccc(C)c1NC(=O)CSc1n[nH]c(N)n1	10.1%	i	?	1.3%	2.6%	3.3%
Cc1c(C(=O)Nc2ccc(S(=O)(=O)N(C)C3CCN(C)CC3)cc2)oc2ccccc12	?	i	20.6µM*	-10.2%	-10.6%	?
CCCCCCCCCn1c2c(c(=N)c3c1CCC3)CCCC2	?	?	i	7.31µM*	4.61µM*	?
